KKLEB cytotox: cytotoxicity in KKLEB CF airway cells, primary screen, cytotoxicity control for CF NF-kB inhibitor project, cell-based, uHTS, fluorescence assay plates. KKLEB CF airway cells viability, ATPlite luminescence, overnight; stronger effect = lower value; cells stimulated with P. aeruginosa culture filtrate. activity change (cytotoxicity), % at 5 µM. hit rate 0.36% among 360,000;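 active = corrected activity change at or below -50% at 5 µM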
HIF-2a inh: HIF-2a reporter inhibitors, primary screen, luminescence, 786-0 RCC cells; 786-0 RCC cells HIF-2a reporter, luciferase luminescence, overnight; inhibition, % at 18.8 µM; hit rate 0.72% among 360,000;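 active = inhibition of the luminescence signal of 40% or more relative to plate controls, in a single-dose primary screen at 18.75 µM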
Shn3 3UTR inh: reduction of Shn3 3'UTR firefly luciferase signal, primary screen, Schnurri-3 inhibitor project, cell-based, Clone20 osteoblasts, set 2; Clone20 osteoblast Shn3 3'UTR firefly luciferase, 24 h; inhibition, % at 12.5 µM; hit rate 0.52% among 360,000;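 active = mean inhibition of at least 75% with every replicate also reaching 75%; inconclusive = mean inhibition at least 75% but some replicate below; inactive = mean inhibition below 75%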
MITF TRPM1 inh: inhibitors of MITF-dependent TRPM1 promoter reporter, primary screen, cell-based, SK-MEL-5, single point, luciferase | AID 488899, 2010 | SK-MEL-5 TRPM1 promoter luciferase, 24 h | inhibition, % at 12.5 µM | hit rate 0.83% among 330,000;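 active = mean inhibition across replicates of 60% or more, whatever share of single replicates reaches that level; inconclusive = some that reach 60%, reason not given; inactive = mean inhibition across replicates below 60%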
Peg3 prom inh: Peg3 promoter-driven luciferase inhibitors, primary screen, cell-based, HeLa, luciferase luminescence; HeLa PEG-Prom luciferase reporter, overnight; inhibition, % at 20 µM; hit rate 1.7% among 360,000;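 active = inhibition of at least 50% at 20 µM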
CF NFkB inh: inhibitors of PAF-induced NF-kB signaling, primary screen, cell-based, GFP fluorescence, uHTS; KKLEB NF-kB-GFP reporter, GFP fluorescence overnight; inhibition, % at 5 µM; hit rate 0.86% among 360,000;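 active = at least 50% inhibition at 5 µM, scaled per plate between neutral and stimulator controls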;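 note: PAF is a Pseudomonas aeruginosa culture filtrate used as stimulus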
Each line names hits and unclear results; the compound was inactive in the other large screens. An excerpt weighted towards active compounds, which were near 2.7% of everything screened.

O=C(Nc1nc2ccc(F)cc2s1)C1=COCCO1	none
CC(C)CN(C(=O)C(C)N1C(=O)c2ccccc2C1=O)c1c(N)n(Cc2ccccc2)c(=O)[nH]c1=O (configuration not stated)	none
Cc1cc(/C=C2\Sc3ccccc3N2C)cc(C)[n+]1CC1CCCO1 (configuration not stated)	Shn3 3UTR inh 89, MITF TRPM1 inh 74, Peg3 prom inh 70
Cc1ccc(C(=O)NCC(=O)N(C)CC(=O)Nc2c(Cl)cccc2Cl)s1	none
COc1ccc(-c2coc3c(C(=O)NCCN(C)C)cccc23)c(C)c1	none (no result: MITF TRPM1 inh)
O=C1CC(c2ccc(O)c(O)c2)Oc2cc(O)cc(O)c21 (configuration not stated)	none
Cc1cc(C)c(S(=O)(=O)/N=C2/C=C(SCC(=O)O)C(=O)c3ccccc32)cc1C	CF NFkB inh 55.8
COc1ccccc1OCCNC(=O)CCNS(=O)(=O)c1ccc(C)cc1	none
COc1ccccc1-c1cc(-c2ccccc2)nc(SC(C(N)=O)c2ccccc2)c1C#N (configuration not stated)	KKLEB cytotox -72, CF NFkB inh 60
COc1ccccc1NC(=O)c1sc2ncn(Cc3ccc(C)cc3)c(=O)c2c1C	Peg3 prom inh 51.7
Cc1ccc2nc(C(C)(C)C)c(Cc3ccsc3)n2c1	none (no result: MITF TRPM1 inh)
CN(CC(=O)Nc1ccccc1Cl)C(=O)c1cccc(S(=O)(=O)N2CCN(c3ccccc3)CC2)c1	Shn3 3UTR inh 87
COc1ccc(N=C(NN)c2ccc3ccccc3n2)cc1	HIF-2a inh 56.5
O=C(O)Cc1ccc(C(=O)c2ccccc2)s1	none (no result: Shn3 3UTR inh)
COc1cccc(C(Nc2ccccc2)c2ccc3ccc(C)nc3c2O)c1 (configuration not stated)	none (no result: KKLEB cytotox, Shn3 3UTR inh, MITF TRPM1 inh, Peg3 prom inh, CF NFkB inh)
O=c1c(Br)ccc(Br)cc1Br	KKLEB cytotox -93.9, HIF-2a inh 89.0, Shn3 3UTR inh 96.5, MITF TRPM1 inh 101.9, Peg3 prom inh 95.1, CF NFkB inh 91.0
Cc1cc(=O)[nH]c(NN=C2CCCCC2C)n1 (configuration not stated)	none (no result: MITF TRPM1 inh)
COc1ccc2cc(-c3cc(C(=O)O)c4ccccc4n3)ccc2c1	KKLEB cytotox -54
CCOc1ccccc1C1C2=C(COC2=O)Nc2cc3c(cc21)OCO3 (configuration not stated)	CF NFkB inh 54
O=C1OCC2=C1C(c1ccc(F)cc1)c1cc3c(cc1N2)OCCO3 (configuration not stated)	CF NFkB inh 63
CN(C)CCN(C(=O)CCS(=O)(=O)c1ccccc1)c1nc2cc3c(cc2s1)OCO3	none
C#CCOCCOCCOCCNc1nc(N2CCN(C(=O)CCCCCCCCCCNC(=O)[C@@H](CCSC)n3cc(CCO)nn3)CC2)nc(N2CCN(C(=O)CCCCCCCCCCNC(=O)[C@H](CO)n3cc(CCCCCN)nn3)CC2)n1	none
CCCNC(=O)c1cc2c(c(-c3cccc(-c4ccc(F)cc4)c3)n1)[C@H](CCO)N(S(=O)C(C)(C)C)C2 (some centres not stated)	Peg3 prom inh 51 (no result: MITF TRPM1 inh)
N#Cc1c(NC(=O)/C=C/c2ccco2)sc2c1CCCC2	KKLEB cytotox -51.7, CF NFkB inh 62.5
COc1ccc(CNCCC(c2ccc(OC(C)C)cc2)C(C)C)cc1OC (configuration not stated)	none
NC(=O)c1cccc2c1-c1ccccc1/C2=N/NC(N)=S	none
CSCCC(NC(=O)c1ccccc1Cl)C(=O)Nc1cccc(S(=O)(=O)N2CCCC2)c1 (configuration not stated)	none
CCN(CC)S(=O)(=O)c1cc(NC(=O)C2CCN(c3ncnc4sc(C)c(C)c34)CC2)ccc1Cl	Shn3 3UTR inh 89, MITF TRPM1 inh 64, Peg3 prom inh 67
OCCNCc1cc(Br)ccc1OCc1ccc(Cl)cc1	none
COc1ccc(/C=C2\SC(=S)N(CCCC(=O)Nc3cc(C)on3)C2=O)cc1OC	none
Cc1ccc(N(CC(=O)NCc2ccccc2)S(=O)(=O)c2c(C)noc2C)cc1	none
O=C(c1ccc(=O)[nH]c1)N1CCN(S(=O)(=O)c2ccc(Cl)cc2)CC1	none
COc1ccc(NC(=O)CSc2nc3ccc(Nc4nc(N5CCOCC5)nc(N5CCOCC5)n4)cc3s2)cc1	KKLEB cytotox -50, CF NFkB inh 56
Cc1cc(C)c(C)c(OCC(=O)NCC2CCCO2)c1 (configuration not stated)	none
Cc1ccc(S(=O)(=O)N2CCN(C(=O)CCc3nc4ccccc4c(=O)[nH]3)CC2)c(C)c1	none
C#CCOCCOCCOCCNc1nc(N2CCN(C(=O)CCCCCCCCCCNC(=O)Cn3cc(CCCCCN)nn3)CC2)nc(N2CCN(C(=O)CCCCCCCCCCNC(=O)Cn3cc(C[C@@H](C)O)nn3)CC2)n1	none
Cn1c(=O)c(C(=O)NNC(=O)c2ccc(Br)cc2)c(O)c2ccccc21	Peg3 prom inh 53.5
CCCCCN(C(=O)CCC(=O)OCc1ccc(Cl)cc1Cl)c1c(N)n(CCCC)c(=O)[nH]c1=O	none
CC1CN(c2nc(-c3ccc(Br)cc3)nnc2-c2ccccc2)CC(C)N1 (configuration not stated)	Peg3 prom inh 62
CC(=O)Nc1cc(C)ns1	none
COc1cc(/C=C2\SC(=N)N(c3ccc(F)cc3)C2=O)ccc1O	CF NFkB inh 62
CC1=NOC(=O)/C1=C/c1ccc(-c2ccc(Cl)cc2)o1	Shn3 3UTR inh inconclusive, MITF TRPM1 inh 99, Peg3 prom inh 102
CCC(=O)Nc1ccc(Nc2nc(C)c([N+](=O)[O-])c(Nc3ccc(NC(=O)CC)cc3)n2)cc1	Peg3 prom inh 52.7
CCC1CCCCN1C(=O)CCCOc1ccccc1 (configuration not stated)	none
CCN(CC)CCCN=C1N[C@@H](c2cccc(C(F)(F)F)c2)C(C(=O)OC)=C(C)N1CC	MITF TRPM1 inh inconclusive, Peg3 prom inh 51.3
N#CC[C@H](c1ccccc1)N1CCN(Cc2ccccc2)CCC1=O	none
c1ccc(-c2cn3nc(-c4ccccc4)sc3n2)cc1	KKLEB cytotox -60
C#CCOCCOCCOCCNc1nc(N2CCN(C(=O)CCCCCCCCCCNC(=O)Cn3cc(C[C@@H](C)O)nn3)CC2)nc(N2CCN(C(=O)CCCCCCCCCCNC(=O)[C@@H](CCSC)n3cc(CCO)nn3)CC2)n1	MITF TRPM1 inh 79.2
Cn1ccc2c(N3c4ccccc4CCc4ccccc43)cc3c(c21)C1CCC3C1 (configuration not stated)	none (no result: MITF TRPM1 inh)
COc1ccc(NC(=O)N2CCC(CO)(CC3CCCCO3)CC2)c(OC)c1 (configuration not stated)	none
COc1cc2c3nnc(-c4ccc(F)cc4)c-3cn(Cc3ccc(C)cc3)c2cc1OC	MITF TRPM1 inh 85, Peg3 prom inh 66
C#CCOCCOCCOCCNc1nc(N2CCOCC2)nc(N2CCN(C(=O)CCCCCCCCCCNC(=O)[C@@H]([C@H](C)CC)n3cc(CCCCCN)nn3)CC2)n1	Peg3 prom inh 52.8
O=[N+]([O-])c1ccc(Sc2cc[n+]([O-])c3ccccc23)c([N+](=O)[O-])c1	MITF TRPM1 inh 90.4
Cc1ccc(CN(C)C(=O)C2CCC(=O)N(CC3CCCCC3)C2)o1 (configuration not stated)	none
N#Cc1ccc(C(=O)N2CCC3CC2c2cc(-c4ccccc4)ccc23)cc1 (configuration not stated)	none

Screening results as filed in PubChem.
